Source: PubChem BioAssay (Sanford-Burnham Center for Chemical Genomics)
Sampled rows, rich in hits. Any-hit rate of the full collection: about 4%.
tim10-1 inh: growth inhibitors of tim10-1 mutant yeast; S. cerevisiae tim10-1 ts strain growth, BacTiter-Glo, 24 h; inhibition, % at 20 µM; 330,000 compounds, 2.2% hits;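 active means inhibition of at least 40%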;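 further: mutant grown at 25 °C; 0% = DMSO wells with yeast and 100% = wells holding no yeast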
NALP1 yeast inh: NALP1 inhibition | S. cerevisiae NALP1/ASC/caspase-1 growth, X-gal OD620, 72 h | inhibition, % at 10 µM | 280,000 compounds, 0.61% hits | AID 2071; in the data active means inhibition mostly above about 24%, no sharp cut-off; inactive means mostly below about 32%
TIM10 inh: TIM10 yeast growth inhibition | S. cerevisiae TIM10 strain growth, BacTiter-Glo luminescence, 24 h | 330,000 compounds, 1.4% hits | inhibition, % at 10 µM;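 active means inhibition of 40% or more at the single tested concentration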;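 further: wild-type TIM10 isogenic control strain grown at permissive 25 °C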
NLRP3 yeast inh: NALP3 inhibition in yeast; Yeast reconstituted NLRP3/ASC/caspase-1, beta-gal luminescence, 24 h; inhibition, % at 10 µM; 330,000 compounds, 0.39% hits;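 active means inhibition of 50% or more; inactive means inhibition below 50%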;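 further: plate controls were induced DMSO wells for no effect and uninduced yeast grown without galactose for full effect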
tim23-1 inh: inhibits growth of tim23-1 mutant yeast | S. cerevisiae tim23-1 growth, BacTiter-Glo luminescence, 24 h | inhibition, % at 20 µM | AID 463212 | 330,000 compounds, 1.3% hits;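 active means growth inhibition of the mutant yeast at or above 50%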;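 further: temperature-sensitive mutant grown at 25 °C; plate controls were DMSO-treated mutant yeast for no effect and medium wells lacking yeast for full effect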
Active calls of the source: *; / = no result shown.

SMILES	tim10-1 inh	NALP1 yeast inh	TIM10 inh	NLRP3 yeast inh	tim23-1 inh
CSc1nnc(C)c(/C=C/Nc2ccc(C)cc2)n1	37	6	20	14	38
O=C(COC(=O)C(O)c1ccccc1)NC12CC3CC(CC(C3)C1)C2 (centres undefined)	13	2	6	14	16
CCn1c(SCC(=O)Nc2ccc(Cl)cc2)nc2nc3c(cc2c1=O)CCCC3	9	26	11	5	-3
CCCCN(C)CCNC(=O)c1cn(C)c(=O)c2c1c1ccccc1n2C	18	42*	-13	8	13
Cc1ccc(C(=O)O)cc1N=Cc1cc(Br)cc(Br)c1O	/	70*	/	/	/
CCC(=O)NCCCOc1ccccc1	2	27*	4	26	3
CC(C)CC(=O)N1CCN(Cc2ccc(Cl)cc2)CC1	-7	15	-1	0	0
OC(CNCCC1C=Nc2ccccc21)Cn1c2ccc(Cl)cc2c2cc(Cl)ccc21 (centres undefined)	/	101*	/	/	/
Cc1ccc(NC(=O)c2oc3ccccc3c2NC(=O)c2ccc3c(c2)OCO3)cc1	16	31*	1	6	-2
CS(=O)(=O)N1CCN(c2ccccc2NC(=O)C(c2ccccc2)c2ccccc2)CC1	24	43*	25	-5	21
Fc1cccc(Cl)c1Cc1noc(/C=C/c2ccccc2)n1	-2	28*	9	20	8
O=c1c2c(nc3nc(NCc4ccccc4Cl)[nH]n13)CCC2	5	-4	0	14	-2
CC(=O)c1c(O)cc(C)n(-c2ccc(F)cc2)c1=O	6	29*	-14	10	1
COc1ccc(CCNC(=O)c2cc(C)oc2C)cc1OC	-3	10	-11	-8	0
Cc1ccc(NC(=O)N2CCCC2)cc1Cl	15	38*	30	8	30
O=C1C=C(O)c2cccc(O)c2C1=O	15	3	6	10	4
O=S(=O)(c1ccccc1Br)N1CCN(c2ncccn2)CC1	15	36*	-6	42	35
O=c1c2ccccc2sn1-c1ccc(S(=O)(=O)N2CCCCC2)cc1	19	/	22	18	1
CCCn1c(=O)c(C(=O)Nc2ncccc2C)c(O)c2ccccc21	-13	33*	7	10	7
Cc1nc(NCc2ccco2)c2c3c(sc2n1)CCC3	27	12	-11	20	34
CSc1nc(-c2ccccc2)nc(N2CCN(C)CC2)c1C(C)=O	-15	34*	-52	43	-12
CCOC(=O)c1ccc(NC(=O)C(C)NS(=O)(=O)c2ccc(OC)cc2)cc1 (centres undefined)	29	0	2	7	17
COc1ccccc1CCC(=O)Nc1ncc(C)s1	-19	8	25	27	8
CCOC(=O)NC(c1cccc(Cl)c1)C1CCCCCC1=O (centres undefined)	30	43*	11	0	26
Cc1ccc(-n2ncc3c(NCc4ccccc4)ncnc32)cc1	-10	41*	0	18	-20
SMILES	tim10-1 inh	NALP1 yeast inh	TIM10 inh	NLRP3 yeast inh	tim23-1 inh
CCN(C(=O)c1ccc(S(=O)(=O)N2CCC(C)CC2)cc1)C1CCS(=O)(=O)C1 (centres undefined)	3	/	-8	11	10
COc1ccc(O)c(/C=N/NC(=O)c2cc(=O)[nH]c3ccccc23)c1	4	45*	6	1	-34
C/C=C(\C)C(=O)N1CCC(C(=O)c2ccccc2)CC1	-1	9	6	11	3
O=C(Cc1ccc(Cl)cc1)Oc1cccc2cccnc12	/	78*	/	/	/
O=S(=O)(CC(CN1CCCCC1)N1CCCCC1)c1ccc2ccccc2c1 (centres undefined)	/	55*	/	/	/
Cc1ccc(NC(=O)Nc2ccc3c(c2)CCC3)cc1	-6	38*	16	32	8
CCOC(=O)N1CCN(C(=O)c2ccc3c(c2)N=C(C)c2cc(Cl)ccc2S3)CC1	17	16	21	25	22
Cc1ccnc(NS(=O)(=O)c2ccc(NS(=O)(=O)c3cc(Cl)ccc3Cl)cc2)n1	4	40*	8	5	6
COC(=O)c1ccccc1OCCCN(C)C	4	8	-8	21	6
C=CCn1cccc(C(=O)Nc2ccc(SC)cc2)c1=O	28	17	5	30	39
O=C(O)CCCCNCc1ccccc1	-11	40*	-3	7	8
CCn1nnc(NC(=O)c2ccc([N+](=O)[O-])o2)n1	27	8	24	13	29
O=C(CCN1C(=O)C2CC=C(Cl)CC2C1=O)NC1CCCCC1 (centres undefined)	1	42*	0	2	1
O=C(c1ccc2c(c1)OCO2)N1CCC(Cc2ccccc2)CC1	13	14	14	12	24
CCCc1nnc(SCC(=O)NC2CCCCC2)n1CCOC	13	33	3	10	6
O=C(CSc1cccc[n+]1[O-])Nc1cc2c(cc1Cl)C(=O)c1ccccc1C2=O	/	55*	/	/	/
Cc1ccc(S(=O)(=O)Oc2ccc(/C=C(/NC(=O)c3ccccc3)C(=O)NC(C)C(=O)O)cc2)cc1 (centres undefined)	13	11	13	6	5
CC1=CC(=O)C=CC1(C)C(Cl)Cl (centres undefined)	-16	23*	-12	15	-8
OCC(O)C(O)C(O)C(O)c1nc2ccccc2[nH]1 (centres undefined)	1	25*	9	5	-8
Cc1ccc(-n2c(Cl)c(Cl)nc(Cl)c2=O)cc1	/	124*	/	/	/
COc1ccc(Oc2coc3cc(OC(=O)c4cccs4)ccc3c2=O)cc1	15	22	16	-11	-4
CN(C)c1ccc(NC(=O)CN2CCC(O)(c3ccccc3)CC2)cc1	3	29*	-4	-4	2
Oc1c(Cl)cc(Cl)cc1/C=N/Nc1ncc(Br)cn1	12	3	-1	13	-4
CC(C)c1ccc(CN2CCN(C(=O)CCl)CC2)cc1	/	59*	/	/	/
COc1cccc(-c2nc(-c3ccc4c(c3)NC(=O)CO4)cs2)c1	18	-17	20	18	16
SMILES	tim10-1 inh	NALP1 yeast inh	TIM10 inh	NLRP3 yeast inh	tim23-1 inh
CN(CC(=O)Nc1ccc(F)c(F)c1F)C(=O)CC1CCCCC1	-20	/	1	30	22
CCOC(=O)CSc1nc2sc(C)c(C)c2c(=O)[nH]1	29	17	25	-6	25
COc1ccc(C2=NNC(c3ccco3)=Nc3ccc(F)cc32)cc1	16	10	10	21	37
COc1ccc(NC(=O)c2nnn(CC(=O)Nc3ccccc3OC)c2N)c(OC)c1	7	7	-10	-6	5
CC1=CC(C)(C)N(C(=O)CCl)c2ccccc21	20	28*	-7	-2	11
CCc1cc2c(=O)c(-c3nc(C)cs3)coc2cc1O	5	/	10	21	-5
CCC1S/C(=C(\C#N)C(=O)NCc2ccco2)N(c2ccc(Br)cc2)C1=O (centres undefined)	17	22*	3	11	26
